Source: PubChem BioAssay (NCI)
About 83,000 compounds went through this panel and 20% of them were active in at least one assay; those are over-represented in the sample as a whole.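 Treatment: one concentration, 48 hours, 96-well format. Scoring: percent growth, with anything below 10 considered active.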 Activity calls are given as the source filed them.

Tested on: SNB-75 CNS
Experiment: NCI-60 one-dose screen, 48 h (100 = growth as untreated, 0 = no growth, -100 = all killed)
Details: 10 µM unless noted

Structure (SMILES) | growth
N#Cc1cccc(CN2CCC3=C(C2)C(=O)N(Cc2ccc(Cl)cc2)C2=NCCN23)c1 | 60.9% (inactive)
COc1ccc(Oc2ccc(/C=N/NC(=O)CSc3nc4ccccc4c(=O)n3-c3ccc(Cl)cc3)cc2)cc1 | 41.6% (inactive)
O=C(NNc1nc2cc(F)c(F)cc2n2c(CN3CC4CNCC4C3)ccc12)c1ncccn1 (stereo not drawn) | 52.1% (inactive)
COc1cc(/C=C2\C(=O)Nc3cc(Cl)ccc32)ccc1OCc1ccc(F)cc1 | 104% (inactive)
C#CCOc1ccc(/C=N\Nc2nc(-c3ccc(C)cc3)cs2)cc1OC | 114% (inactive)
C=CCOc1cccc(/C=C2\SC(=S)N(C3CC(=O)N(c4ccc(Br)cc4)C3=O)C2=O)c1 (stereo not drawn) | 120% (inactive)
COc1ccc(S(=O)(=O)NCCCNc2nccc(-c3[nH]c(-c4ccccc4)nc3-c3ccc(Cl)c(O)c3)n2)cc1 | 108% (inactive)
CCn1c2ccccc2c2cc(-n3nncc3-c3ccccc3)ccc21 | 27.4% (inactive)
N#Cc1cccc(CN2CCC3=C(C2)C(=O)N(Cc2ccc(Cl)cc2)C2=NCCCN23)c1 | 68% (inactive)
COc1ccc(COc2ccc(/C=C3\C(=O)Nc4ccccc43)cc2OC)cc1 | 97.4% (inactive)
O=C(NNc1nc2cc(F)ccc2n2c(CN3CC4CNCC4C3)ccc12)c1cnccn1 (stereo not drawn) | 54.3% (inactive)
COc1ccc2[nH]cc(-c3csc4nc(-c5ccccc5)cn34)c2c1 | -4.19% (active)
COC(=O)C[Se]C(=O)Cc1c(C)n(C(=O)c2ccc(Cl)cc2)c2ccc(OC)cc12 | 73.5% (inactive)
